In PubChem BioAssay (NCI):
Values joined by “and” are separate entries in the source; they are usually repeats but may differ in a detail not shown here. Equal values may be shown once. The panel holds about 79,000 compounds, 15% with a hit somewhere; the sample as a whole holds those more often. Some structures have more than one record in an assay (separate samples or runs), and their calls can disagree. Active and inactive are the calls of the source. No stated cut-off is given here; in the data, active means growth inhibition above about 70%; inactive means the rest.

Legend:
[1] = NCI Yeast Anticancer Drug Screen. Data for the rad52 strain (AID 147);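 further: 0% = growth of vehicle-treated control cultures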; details: S. cerevisiae rad52 mutant growth inhibition, stronger effect = higher value
Procedure, shortened: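 Screen used a yeast mutant impaired in DNA repair. After compound exposure, growth was measured. Values reflect inhibition compared with vehicle-treated cells.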

[2] = NCI Yeast Anticancer Drug Screen. Data for the wt1 strain (AID 149);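 further: 0% = growth of vehicle-treated wt1 cultures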; details: S. cerevisiae wt1 strain (SPY 50644) growth inhibition, stronger effect = higher value
Procedure, shortened: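 Compounds are added to wt1 yeast cultures. Growth is then measured. Inhibition is expressed relative to vehicle-treated controls.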

[3] = NCI Yeast Anticancer Drug Screen. Data for the rad50EPP+ strain (AID 151);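 further: 0% = growth of vehicle-treated control cultures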; details: S. cerevisiae rad50 mutant strain, stronger effect = higher value
Procedure, shortened: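 Exposing the rad50EPP+ strain to each compound, growth was compared with vehicle-only cultures to give inhibition.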

[4] = NCI Yeast Anticancer Drug Screen. Data for the mgt1 strain (AID 153); details: S. cerevisiae mgt1 mutant growth inhibition, stronger effect = higher value
Procedure, shortened: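 Genetically defined yeast (mgt1) treated with compound; inhibition of growth expressed against vehicle-treated controls.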

[5] = NCI Yeast Anticancer Drug Screen. Data for the rad50 strain (AID 155);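 further: 0% = growth of vehicle-only cultures of the same strain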; details: S. cerevisiae rad50 strain growth inhibition, stronger effect = higher value
Procedure, shortened: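 Inhibition values express reduced yeast growth in compound-treated cultures relative to vehicle-treated controls.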

[6] = NCI Yeast Anticancer Drug Screen. Data for the mec2-1 strain (AID 157); details: S. cerevisiae mec2-1 strain, stronger effect = higher value
Procedure, shortened: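 Readout is yeast growth inhibition, normalised to vehicle-treated controls, in the mec2-1 strain exposed to compound.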

[7] = NCI Yeast Anticancer Drug Screen. Data for the rad14 strain (AID 159);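 further: 0% = growth of vehicle-treated control cultures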; details: S. cerevisiae rad14 strain growth inhibition, stronger effect = higher value
Procedure, shortened: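 A mutant yeast strain defective in DNA damage repair is treated with compound; inhibition of its growth is scored against untreated, vehicle-exposed cultures.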

[8] = NCI Yeast Anticancer Drug Screen. Data for the sgs1 mgt1 strain (AID 161);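 further: 0% = growth of cultures given vehicle only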; details: S. cerevisiae sgs1 mgt1 strain, stronger effect = higher value
Procedure, shortened: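 Percent growth inhibition was derived by comparing compound-exposed mutant yeast with vehicle-exposed cultures. The strain carries alterations in DNA damage repair.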

[9] = NCI Yeast Anticancer Drug Screen. Data for the CLN2oe strain (AID 163);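 further: 0% = growth of vehicle-only control cultures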; details: S. cerevisiae CLN2oe strain, stronger effect = higher value
Procedure, shortened: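 Values reflect how much compound exposure reduced yeast growth, referenced to vehicle-exposed cells. Assay organism is a strain with a defined genetic change affecting cell-cycle control.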

[10] = NCI Yeast Anticancer Drug Screen. Data for the cln2 rad14 strain (AID 165);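 further: 0% = growth equal to vehicle treated cultures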; details: S. cerevisiae cln2 rad14 strain, stronger effect = higher value
Procedure, shortened: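 Relative to vehicle controls, growth inhibition of compound-treated cln2 rad14 yeast was recorded.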

[11] = NCI Yeast Anticancer Drug Screen. Data for the bub3 strain (AID 167); details: S. cerevisiae bub3 mutant strain, stronger effect = higher value
Procedure, shortened: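 Steps: expose the mutant yeast strain to compound; grow alongside vehicle-treated cultures; measure growth; express inhibition against the vehicle cultures.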

[12] = NCI Yeast Anticancer Drug Screen. Data for the wt2 strain (AID 169);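 further: 0% = growth of vehicle-treated yeast cultures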; details: S. cerevisiae wt2 strain growth inhibition, stronger effect = higher value
Procedure, shortened: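 Values express reduction in yeast growth under compound treatment, referenced to vehicle-treated cells.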

[13] = NCI Yeast Anticancer Drug Screen. Data for the mlh1 strain (AID 171);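 further: 0% = growth of vehicle-treated control cultures of the same strain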; details: S. cerevisiae mlh1 strain growth inhibition, stronger effect = higher value
Procedure, shortened: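 Steps: expose the defined-mutant yeast strain to compound; expose a parallel culture to vehicle; measure growth; express compound effect as inhibition relative to the vehicle culture.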

[14] = NCI Yeast Anticancer Drug Screen. Data for the sgs1 strain (AID 173);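 further: 0% = growth of vehicle-only control cultures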; details: S. cerevisiae sgs1 mutant, stronger effect = higher value
Procedure, shortened: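 Treat defined-mutant yeast with compound; measure growth; calculate inhibition relative to vehicle-treated cells.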

[15] = NCI Yeast Anticancer Drug Screen. Data for the mlh1 rad18 strain (AID 175); details: S. cerevisiae mlh1 rad18 strain growth inhibition, stronger effect = higher value
Procedure, shortened: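 Test agents were incubated with a yeast strain of defined genotype (DNA damage repair defect). Inhibition of growth was derived by comparison with vehicle-exposed cultures.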

[16] = NCI Yeast Anticancer Drug Screen. Data for the rad18 strain (AID 177); details: S. cerevisiae rad18 mutant growth inhibition, stronger effect = higher value
Procedure, shortened: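 A genetically defined yeast mutant impaired in DNA damage repair was treated with test compounds, then its growth was measured against cultures receiving vehicle alone.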

[17] = at 5.0 µM (retest, dose inferred, filed as 0.5)
[18] = at 50.0 µM (retest, dose inferred, filed as 5.0)

Measured: growth inhibition

O=c1[nH]c2ccc(Cl)cc2o1
active: [11]; at 33.0 µM 71% | [11]; [18] 92% and 96% | [11]; at 50.0 µM 87.3% and 92% | [11]; at 100.0 µM 92%
93% (active) and 68% (inactive): [6]; [18]
92% (active) and 32% (inactive): [15]; [18]
inactive: [1]; at 1.2 µM -14% | [1]; at 3.7 µM -10% | [1]; at 11.0 µM -11% | [1]; at 33.0 µM -13% | [1]; at 100.0 µM -1% | [2]; at 1.2 µM -30% | [2]; at 3.7 µM -28% | [2]; at 11.0 µM -33% | [2]; at 33.0 µM -32% | [2]; at 100.0 µM -23% | [3]; at 1.2 µM -43% | [3]; at 3.7 µM -42% | [3]; at 11.0 µM -33% | [3]; at 33.0 µM -52% | [3]; at 100.0 µM -64% | [4]; at 1.2 µM -45% | [4]; at 3.7 µM -37% | [4]; at 11.0 µM -28% | [4]; at 33.0 µM -33% | [4]; at 100.0 µM -23% | [5]; at 1.2 µM -31% | [5]; at 3.7 µM -23% | [5]; [17] 47% and 1% | [5]; at 11.0 µM -17% | [5]; at 33.0 µM -19% | [5]; at 50.0 µM 15.6% and 15.7% | [5]; at 100.0 µM -18% | [6]; at 1.2 µM -62% | [6]; at 3.7 µM -70% | [6]; [17] 48% and -3% | [6]; at 11.0 µM -60% | [6]; at 33.0 µM -47% | [6]; at 50.0 µM 3.9% and 2.1% | [6]; at 100.0 µM -53% | [7]; at 1.2 µM -44% | [7]; at 3.7 µM -38% | [7]; at 11.0 µM -28% | [7]; at 33.0 µM -35% | [7]; at 100.0 µM -32% | [8]; [17] 6% and 1% | [8]; [18] 20% and 51% | [8]; at 50.0 µM 15.4% and -2.75% | [9]; at 1.2 µM -25% | [9]; at 3.7 µM -26% | [9]; at 11.0 µM -30% | [9]; at 33.0 µM -34% | [9]; at 100.0 µM -15% | [10]; [17] 46% and 2% | [10]; [18] 53% and 43% | [10]; at 50.0 µM 23.1% and -1.85% | [11]; at 1.2 µM -15% | [11]; at 3.7 µM -1% | [11]; [17] 57% and 20% | [11]; at 11.0 µM 7% | [12]; at 1.2 µM -27% | [12]; at 3.7 µM -27% | [12]; at 11.0 µM -31% | [12]; at 33.0 µM -27% | [12]; at 100.0 µM -6% | [13]; at 1.2 µM -41% | [13]; at 3.7 µM -33% | [13]; at 11.0 µM -56% | [13]; at 33.0 µM -41% | [13]; at 100.0 µM -27% | [14]; at 1.2 µM -36% | [14]; at 3.7 µM -47% | [14]; at 11.0 µM -48% | [14]; at 33.0 µM -34% | [14]; at 100.0 µM -22% | [15]; [17] 52% and 1% | [15]; at 50.0 µM 24.9% and -2.65% | [16]; at 1.2 µM -39% | [16]; at 3.7 µM -34% | [16]; at 11.0 µM -46% | [16]; at 33.0 µM -38% | [16]; at 100.0 µM -21%
98% (active) and 64% (inactive): [5]; [18]
